Laboratory results published in the OligoGym collection.

molecular target: SCN4A; test: pooled miR-30 sensor sort-seq; sequence = guide strand; conditions: shRNA
Further: reference of the scale not given here.

In order of rising sensor-assay potency score (higher = more potent):
1. TGCTCGACAATCTTGAAGCAGG  -1.33
2. TACTCCACATTCTTGGACCAGG  -1.18
3. TTGAGCACGATGCAGATGGTGA  -0.925
4. TAGTCCTGTGTCATGAGGCGGA  -0.484
5. TTGATGCAGTAGTAGAACTTGC  -0.382
6. TTGTAGTCAGCTGTGCTGCAGA  -0.246
7. TTCAGAACCATCTCTGCTGTGA  0.403
8. TTGTACAGGATGTCCACCTTGA  0.539
9. TTTGAACTTCTCAAGCATCTGC  1.21

molecular target: SDHAF1; test: as above; conditions: shRNA

In order of rising sensor-assay potency score (higher = more potent):
1. TCGTGGGGGTTCCTTGGACTGT  -2.02
2. ATGCTGCCGGAACTCTGCCCGC  -1.77
3. TCCTTGGACTGTCGCCGTCGTC  -1.69
4. TGTCGCCGTCGTCAGGCTGGGA  -1.53
5. TGCGCAGCACGTCGGACCGCGG  -1.5
6. TACTCGATGCGCAGCACGTCGG  -1.32
7. TCGATGCGCAGCACGTCGGACC  -1.24
8. TTGGACTGTCGCCGTCGTCAGG  -1.17
9. ATGCGCAGCACGTCGGACCGCG  -1.11
10. ACTGTCGCCGTCGTCAGGCTGG  -1.04
11. TGGACTGTCGCCGTCGTCAGGC  -0.932
12. TACAGGCTCAGAACCTGCCTCT  -0.402

molecular target: SDR9C7; test: as above; conditions: shRNA

In order of falling sensor-assay potency score (higher = more potent):
1. TTGATGACATCTCTGACTCTGG  0.0736
2. TAACTTGTCAGTATAGATGCGG  -0.0735
3. TTCGCTCTTGGTGACATCCAGT  -0.405
4. TTGCAGTTCTTGAACCAGCGAT  -0.518
5. TTAGGATGAAATCTGTCACAGG  -0.552
6. AACTTGTCAGTATAGATGCGGA  -0.682
7. TTGTTCGCCCACTTTGTCCCTC  -0.717
8. TAGAGCTCACGCCTTATGCTGT  -0.719
9. ATGCTGTTGATGACATCTCTGA  -0.812
10. TTATGTTTTTTAACTTGTCAGT  -0.963
11. TTGCCGAGAATGGCTGTCCGAT  -0.982
12. TTGATGCTTTCGCTCTTGGTGA  -1.21

molecular target: SEC11C; test: as above; conditions: shRNA

In order of falling sensor-assay potency score (higher = more potent):
1. TCATGAACTTTGATTACTCTGT  0.434
2. TGAACTTTGATTACTCTGTGAA  0.177
3. ATGAACTTTGATTACTCTGTGA  -0.369
4. TTTGATTACTCTGTGAACTATT  -0.483
5. ATTATTATCTCCTTTAGTCAGA  -0.731
6. TTGGAATGTCTCGTCCTTCAAC  -1.07
7. TTCAACTTTAAAAACAACTATT  -1.15
